# Laboratory results as given in PubChem BioAssay AID686978 (National Center for Advancing Translational Sciences (NCATS), 2013).
# The whole screen tested about 420,000 compounds, of which about 64,000 (15%) were called active. Inconclusive results (about 27%) are left out. Only a sample is shown. Values without a mark were called inactive. The call rests on the fitted dose curve; in most records, active means well fitted inhibition curve with a large enough effect; inconclusive means small, poorly fitted or top-dose-only effect; inactive means flat fitted curve, though single readings scatter.
# Assay: qHTS for Inhibitors of human tyrosyl-DNA phosphodiesterase 1 (TDP1): qHTS in cells in absence of CPT; further: nearly all actives have a fitted effect of over 55% in size
# Conditions: DT40 Tdp1-/- hTDP1 cells, no CPT, ATP luminescence, 48 h; activity change, negative = growth inhibition: at 46.2 µM (top of the series)
# Method in brief: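 Compound effects on proliferation are scored in DT40 Tdp1-/-;hTDP1 cells in the absence of CPT. ATP levels (CellTiter-Glo luminescence) are recorded after a ≥48 hr, 37 °C incubation.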
# On the % scale 0 is the no-effect control and ±100 the full control effect; potency means the concentration at half of the fitted maximal effect.
Structure (SMILES),"activity change, negative = growth inhibition",Potency
COc1ccc(-c2noc(CSc3nc4ccc(C)cc4[nH]3)n2)cc1,–,11.6 µM (active)
COc1cccc(N2C(=O)CC(N3CCN(S(=O)(=O)c4ccccc4)CC3)C2=O)c1 (stereo not given),-3.21%,–
O=C1[C@@H]2C(Cc3ccc(O)cc3)NC3(C(=O)Nc4ccc(F)cc43)[C@@H]2C(=O)N1c1ccc(F)cc1 (stereo not given in full),-7.72%,–
CC(C)N(C(=O)CSc1nnc(NC2CC2)s1)c1ccccc1,11.9%,–
O=C(Nc1ccccc1)c1ccc2c(c1)OCCCO2,-2.63%,–
O=C(CSc1nccn1-c1ccc(F)cc1)Nc1cccc2ccccc12,–,14.6 µM (active)
CCN(CC)CC(=O)Nc1nn(-c2ccccc2)nc1C(N)=O,1.58%,–
CCOC(=O)C1CCN(C(=O)/C=C/c2cc(OC)c(OC)c(OC)c2)CC1,-24.2%,–
CCCS(=O)(=O)NC(=O)C1(C)CCN(C(=O)c2sccc2C)C1 (stereo not given),-8.85%,–
COc1ccccc1NC(=O)c1ccc2nc(N3C(=O)CCC3=O)sc2c1,-2.13%,–
CSc1cc(C)n(-c2ccccc2C)c(=S)c1C(C)=O,-2.36%,–
Cc1n[nH]c(C)c1S(=O)(=O)N1CCCC(C(=O)Nc2ccc(Br)cc2)C1 (stereo not given),–,16.4 µM (active)
NC(=O)C(Cc1ccccc1)NC(=O)C12CC3CC(CC(C3)C1)C2 (stereo not given),-27.5%,–
O=C(OC(C(=O)NC1CCCC1)c1ccc(F)cc1)c1ccno1 (stereo not given),-10.5%,–
COc1ccc(Cc2nnc(SCC(=O)Nc3ccc(C)c(C)c3)o2)cc1OC,-26.6%,–
COCCNC(=O)c1onc(CSc2cccc(C)c2)c1C(=O)O,-8.38%,–
NC1=CC(=O)C(=O)c2cccnc21,–,3.66 µM (active)
Cc1cc2c(=O)n(CC(=O)NCC(=O)Nc3ccc(C(C)C)cc3)cnc2s1,11.4%,–
COc1ccc(CCNC(=O)C2CCN(c3nn4c(=O)cc(C)nc4s3)CC2)cc1OC,6.86%,–
CCOC(=O)C(C)n1cnc2scc(-c3ccc(C)c(C)c3)c2c1=O (stereo not given),2.91%,–
CN(Cc1cccs1)C(=O)Cc1c[nH]c2ccccc12,-25.8%,–
CC1(C)CC(=O)C(C2=NC(C)(C)Cc3ccccc32)=C(O)C1,-29.5%,–
CCOC(=O)c1sc(=NC(=O)c2ccc(Br)cc2)n(C)c1C,8.68%,–
CCCc1nc2sc3c(c2c(=O)n1NC(=O)CCCl)CCCC3,–,29.1 µM (active)
COCCNC(=S)Nc1cc(S(=O)(=O)N2CCOCC2)ccc1N1CCCCC1,–,16.4 µM (active)
CNC(=O)CSc1nnnn1-c1ccc(C)cc1C,-5.97%,–
Cn1c(=O)c(Sc2ccc(Cl)cc2)c(O)c2ccccc21,-22.1%,–
O=C(CSc1ncnc2scc(-c3ccccc3)c12)NCc1ccc2c(c1)OCO2,4.66%,–
Cn1cccc1/C=C1\SC(=O)N(CC(=O)Nc2ccc(F)cc2)C1=O,-29.1%,–
O=C(COc1nc2ccccc2nc1N1CCOCC1)NCC(F)(F)F,-14.5%,–
